# Screening results as filed in PubChem.
# Compounds with a hit are over-represented: about 11% of the library has one in this group of screens.
# IMPase Li inh: IMPase inhibition in cells with lithium potentiation. Potency, µM (top dose mostly 59.4 µM), inactives show at the highest dose activity, negative = IMPase inhibition, actives largely listed as inhibitors. 210,000 tested, 0.35% active. CHO-M1 cells, IP1 TR-FRET (IP-One), carbachol + lithium;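 further: IP1 builds up when IMPase is blocked and the TR-FRET signal falls; potency means the concentration at half of the fitted maximal effect; plate controls were basal vehicle for no effect and high inhibitor control for full effect; nearly all actives have a fitted effect of over 50% in size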
#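 IP1 accumulation measured by competitive TR-FRET in lysed CHO-M1 cells after 30 min compound exposure at 37C, with a small lithium addition to potentiate weak responses. Hill-equation AC50 from ratio and donor-channel data.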
# ALOX12 inhib: blocks human 12-lipoxygenase activity; Potency, µM (top dose mostly 57.1 µM), without a hit: at the top dose activity change, negative = inhibition, hits mostly inhibitors; purified 12-hLO, xylenol orange hydroperoxide absorbance; 150,000 tested, 0.12% active; AID 1452; further: potency means the concentration at half of the fitted maximal effect; nearly all actives have a fitted effect of over 55% in size
#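 Hydroperoxide formation by human 12-lipoxygenase from 40 uM arachidonic acid was followed colorimetrically via ferric-xylenol orange complex, using the 573/405 nm absorbance ratio. Enzyme concentration was 150 nM, with 30 min reaction at room temperature.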
# PNC assembly inh: blocks assembly of the perinucleolar compartment | PC3M PTB-GFP, PNC prevalence imaging, 16 h; hits give low values | activity change (PNC), negative = inhibition, % at 10 µM | 140,000 tested, 3.1% active;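 active means readout at or below -70, meaning at least 70% loss of cells showing the perinucleolar compartment, a nuclear body marking cancer cells; inconclusive means readout between -30 and a set limit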;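 further: plate controls were DMSO wells for no effect and camptothecin positive control wells for full effect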
#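 Compounds are pinned in duplicate onto adhered PC3M cells stably expressing GFP-tagged PTB and incubated 16 h at 37 C. Cells are then fixed, nuclei stained with Hoechst, and PNC-positive cells counted.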
# HPGD block: HPGD (human) dehydrogenase inhibition; P15428; purified HPGD, NADH fluorescence kinetic, PGE2 substrate; Potency, µM, for the others: at the highest dose activity change, negative = inhibition, most hits filed as inhibitors; 150,000 tested, 4.3% active; AID 894; active means well fitted inhibition curve with a large enough effect, not every such curve was filed as active; inconclusive means small, poorly fitted or top-dose-only effect, or another doubt; inactive means no such curve, though single readings can be large or run the other way; further: potency means the concentration at half of the fitted maximal effect
# Target sequence (P15428 whole entry, looked up): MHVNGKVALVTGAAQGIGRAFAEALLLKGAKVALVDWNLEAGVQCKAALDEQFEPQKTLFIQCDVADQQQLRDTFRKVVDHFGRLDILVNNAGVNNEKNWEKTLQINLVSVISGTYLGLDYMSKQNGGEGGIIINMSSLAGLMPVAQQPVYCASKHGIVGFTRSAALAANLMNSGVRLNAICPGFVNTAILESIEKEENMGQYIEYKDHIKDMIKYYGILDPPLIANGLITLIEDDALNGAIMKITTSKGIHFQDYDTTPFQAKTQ
#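 20 nM HPGD preincubated 15 min at room temperature with compound in 50 mM Tris-HCl pH 8, 0.01% Tween 20. Started with 1 mM NAD+ and 30 uM prostaglandin E2; NADH fluorescence (360/450 nm) read 5 times over 30-s intervals, last minus first.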
# IMPase cell inh: IMPase inhibition in cells | P97697 | CHO-M1 cells, IP1 accumulation, HTRF TR-FRET ratio | inhibition (IP1 accumulation), % at 46.1 µM | 120,000 tested, under 10 active | AID 901; active means well fitted curve in the direction sought with a large enough effect in the signal ratio, not every such curve was filed as active; inconclusive means small, poorly fitted or top-dose-only effect, or a change in a side signal; inactive means no such curve, though single readings can be large or run the other way; the % refers to the signal ratio;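 further: cells stimulated with carbachol in lithium chloride buffer; plate controls were DMSO basal wells for no effect and reference inhibitor wells for full effect; higher means more IMPase inhibition seen as more IP1 and lower FRET ratio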
# Target sequence (P97697 whole entry, looked up): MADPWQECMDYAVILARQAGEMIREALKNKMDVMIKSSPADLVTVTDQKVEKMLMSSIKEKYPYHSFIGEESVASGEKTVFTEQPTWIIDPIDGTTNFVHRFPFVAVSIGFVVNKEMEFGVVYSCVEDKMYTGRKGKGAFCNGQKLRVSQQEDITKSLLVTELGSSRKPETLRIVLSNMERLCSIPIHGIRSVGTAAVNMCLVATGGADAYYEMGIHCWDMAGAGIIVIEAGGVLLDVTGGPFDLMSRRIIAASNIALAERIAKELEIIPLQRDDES
#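 Cellular IMPase inhibition is scored as a rise in cytosolic IP1, detected by competitive TR-FRET between d2-labelled IP1 and a europium anti-IP1 antibody. M1-expressing CHO cells were stimulated with carbachol for 30 min at 37C, with lithium (50 mM LiCl) present in the buffer.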
# ALDH1A1 inh: blocks purified human ALDH1A1 activity. P00352. Potency, µM (top dose mostly 75.3 µM), for the others: at the top dose activity, negative = inhibition, most hits filed as inhibitors. Purified ALDH1A1, NADH fluorescence, propionaldehyde substrate. 220,000 tested, 7.3% active; active means well fitted inhibition curve with a large enough effect, not every such curve was filed as active; inconclusive means small, poorly fitted or top-dose-only effect, or another doubt; inactive means no such curve, though single readings can be large or run the other way;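 further: potency means the concentration at half of the fitted maximal effect; plate controls were no enzyme wells and a reference inhibitor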
# Active calls of the source: *; ? = inconclusive; / = not tested or not shown; ! = not active in a repeat; [ ] = dose if it differs, or a comment. Unless noted, the call rests on the fitted dose curve; in most records, active means well fitted curve in the direction sought with a large enough effect; inconclusive means small, poorly fitted or top-dose-only effect, or another doubt; inactive means no such curve, though single readings can be large; an effect the other way counts as inactive or inconclusive. Unless noted, on the % scale 0 is the no-effect control and ±100 the full control effect.
SMILES,IMPase Li inh,ALOX12 inhib,PNC assembly inh,HPGD block,IMPase cell inh,ALDH1A1 inh
CCOC(=O)c1ccc(N2C(=O)CC(N3CCC(O)(c4ccc(Br)cc4)CC3)C2=O)cc1 (centres undefined),11%[38.3 µM],-6%,50,?,-1,1.6µM*
O=Nc1ccc(Nc2ccccc2)cc1,34%,-15%,/,-14%,/,0.063µM*
COc1ccccc1CCNC1CCC(C(C)(C)C)CC1 (centres undefined),/,?,-112*,/,7,?
C=CCN1C(=O)NC(=O)/C(=C/C=C/c2ccccc2)C1=O,24%,/,/,/,/,14µM*
CCCN1CC[C@@H]2c3cc(O)ccc3CC[C@H]21,/,-2%,/,/,7,/
Cc1ccc(C(=O)NC(O)C(Cl)(Cl)Cl)cc1 (centres undefined),0%,3%,?,14µM*,-4,0%
COc1ccc(C(=O)CN2CCCCC2)cc1,8%,/,/,/,/,?
C[C@@]12CC[C@H]3[C@@H](CC=C4C[C@H](OS(=O)(=O)O)CC[C@]43C)[C@H]1CCC2=O,/,2%,/,/,9,/
c1ccc2c(c1)CN1CCCC1=N2,6%,0%,/,-19%,/,21%
CCN(CC)CCN=Cc1c(O)n(Cc2ccccc2)c(=O)[nH]c1=O,25%[38.3 µM],17%,41,35µM*,1,8%
CCCCC/C=C\C/C=C\C/C=C\C/C=C\CCCC(=O)Nc1ccc(O)cc1C,-4%,-2%[0.00818 µM],/,?,/,?
CCCCOC(=O)CCN1C(=O)/C(=C2\SC(=S)N(CCC(=O)OCCCC)C2=O)SC1=S,8%,-1%,?,-10%,-7,14µM*
Cc1nc2cc(C(F)(F)F)ccc2n1C1CCN(Cc2nnnn2Cc2cccs2)CC1,33%[38.3 µM],-2%,28,-4%,2,?
CC(C)(C)c1[nH]nc2c1C(c1ccoc1)C(C#N)=C(N)O2 (centres undefined),30%[38.3 µM],4%,-22,-17%,2,16µM*
N#CC(C#N)=Cc1ccc([N+](=O)[O-])c(O)c1,12%,-6%[0.00818 µM],/,16µM*,2,16µM*
CCCCC/C=C\C/C=C\C/C=C\C/C=C\CCCC(=O)N(Cc1ccc(O)c(Cl)c1)Cc1ccc(O)c(Cl)c1,10%,-5%[0.00818 µM],/,-3%,/,3.5µM*
Cc1cccc(N2C(=O)NC(=O)C3(Cc4cc(C)ccc4N(C)C3)C2=O)c1 (centres undefined),/,-11%,33,/,5,8.9µM*
NC(=O)CNC(=O)[C@H](Cc1ccccc1)NC(=O)[C@H](CCCN=C(N)N)NC(=O)[C@@H](N)Cc1ccc(O)cc1,6%,/,/,/,/,5%
C=C(c1ccccc1)P(=O)(O)O,-5%,-2%,-113*,-4%,/,13%
CN(C)CCCNc1c2c(nc3ccc(Cl)cc13)CCCC2,8%,0%[11.4 µM],/,-4%,/,6%[13.5 µM]
O=c1[nH]c(=S)[nH]c(O)c1C(c1ccccn1)c1c(O)[nH]c(=S)[nH]c1=O,-1%,/,/,/,/,?
CCCCCOC(=O)c1ccccc1C(=O)OCCCCC,-8%,-2%,/,-4%,/,-4%
Nc1cc(Cl)ccc1Cl,4%,4%,/,-1%,/,-3%
C=CCBr,-2%,-1%,/,-4%,/,-17%
CN(C)Cc1c[nH]c2ccccc12,-2%,1%,/,-28%,1,-4%
SMILES,IMPase Li inh,ALOX12 inhib,PNC assembly inh,HPGD block,IMPase cell inh,ALDH1A1 inh
CN1C(=O)C(Cc2ccsc2)C(=O)N(C)C1=O,-1%[38.3 µM],1%,1,-15%,7,13µM*
O=C(Oc1ccc(S(=O)(=O)F)cc1F)c1ccccc1Cl,-5%,2%[11.4 µM],/,-14%,/,0%[13.5 µM]
COC(=O)[C@]1(C)CC[C@@]2(C)CC[C@@]3(C)C4=CC=C5C(=CC(=O)C(O)=C5C)[C@@]4(C)CC[C@@]3(C)C2C1 (some centres undefined),29%,?,/,20µM*,/,-10%
N#CC1=C(N)Oc2n[nH]c(-c3cccs3)c2C1c1ccco1 (centres undefined),17%[38.3 µM],-5%,18,?,5,?
COc1cccc2c1C(=O)c1c(O)c3c(c(O)c1C2=O)C[C@](O)(/C(C)=N\O)C[C@@H]3O[C@H]1C[C@H](N)[C@@H](O)[C@H](C)O1,13%,0%[11.4 µM],/,-7%,/,-8%[13.5 µM]
CCOc1ccc(-c2nc3ccc(-c4nc5ccc(N6CCN(C)CC6)cc5[nH]4)cc3[nH]2)cc1,13µM*,/,/,/,/,?
COP(=S)(OC)SCn1nnc2ccccc2c1=O,2%,-29%,/,28µM*,/,13µM*
ClCC(Cl)CCl,-5%,-4%,/,-5%,/,14%
Cc1cc(OC(=O)c2ccco2)c2c3c(c(=O)oc2c1)CCCC3,8%[38.3 µM],-7%,30,-11%,14,14µM*
Cc1cccc(N2C(=O)NC(=O)/C(=C\c3cccn3-c3ccc(Cl)cc3)C2=O)c1,18%[38.3 µM],-3%,82,?,9,-3%
CCCCCn1c(Sc2ccccc2)nc2c1c(=O)[nH]c(=O)n2C,34%[38.3 µM],-3%,21,-7%,1,?
O=C(O)CCCC[C@@H]1SC[C@H]2NC(=O)N[C@@H]12,4%,-1%,/,4%,-4,-2%
O=NN(CCO)CCO,16%,4%,/,-7%,/,?
CN1C(=O)C(Cc2cccs2)C(=O)N(C)C1=O,-6%[38.3 µM],-3%,-10,-8%,0,4%
Nc1ccc(Cl)cc1N,21%,-3%,/,-18%,/,8.9µM*
COc1ccc(-c2oc3cc(OC)ccc3c(=O)c2O)cc1,-16%,-17%,/,?,?,?
